# Laboratory results reported in the supplement of paper PMC4466140.
# How the values were obtained:
# Assay in all cases: SPOT peptide array binding signal intensity (averaged, normalized) (arbitrary units (background-subtracted, floor 0; scale differs between SH3 domains)); higher = stronger binding of the SH3 domain to the peptide
# [1] = molecular target: AgAbp1
# How it was run: (§1)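 Binding signal is given in arbitrary units that differ between domains and is the normalized, background-subtracted spot intensity averaged across replicates. Each GST-SH3 fusion from one of four yeast species was made in E. coli BL21(DE3), purified on glutathione Sepharose and incubated at 10 μg/ml overnight at 4°C on cellulose-bound synthetic 15-mer peptides in which cysteines were replaced by serines. Detection used anti-GST antibody, an HRP anti-mouse secondary and luminol, followed by imaging and Genespotter quantification.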
# [2] = molecular target: AgBbc1
# How it was run: as §1
# [3] = molecular target: AgBem1-D1
# How it was run: as §1
# [4] = molecular target: AgBzz1-D1
# How it was run: as §1
# [5] = molecular target: AgBzz1-D2
# How it was run: as §1
# [6] = molecular target: AgCyk3
# How it was run: as §1
# [7] = molecular target: AgFus1
# How it was run: as §1
# [8] = molecular target: AgHof1
# How it was run: as §1
# [9] = molecular target: AgHse1
# How it was run: as §1
# [10] = molecular target: AgLsb1
# How it was run: as §1
# [11] = molecular target: AgLsb4
# How it was run: as §1
# [12] = molecular target: AgMyo5
# How it was run: as §1
# [13] = molecular target: AgNbp2
# How it was run: as §1
# [14] = molecular target: AgRvs167
# How it was run: as §1
# [15] = molecular target: AgSho1
# How it was run: as §1
# [16] = molecular target: AgSla1-D1-D2
# How it was run: as §1
# [17] = molecular target: AgSla1-D3
# How it was run: as §1
# [18] = molecular target: CaAbp1-D1
# How it was run: as §1
# [19] = molecular target: CaAbp1-D2
# How it was run: as §1
# [20] = molecular target: CaBbc1
# How it was run: as §1
# [21] = molecular target: CaBem1-D1
# How it was run: as §1
# [22] = molecular target: CaBzz1-D1
# How it was run: as §1
# [23] = molecular target: CaBzz1-D2
# How it was run: as §1
# [24] = molecular target: CaCyk3
# How it was run: as §1
# [25] = molecular target: CaFus1
# How it was run: as §1
# [26] = molecular target: CaHof1
# How it was run: as §1
# [27] = molecular target: CaHse1
# How it was run: as §1
# [28] = molecular target: CaLsb1
# How it was run: as §1
# [29] = molecular target: CaLsb4
# How it was run: as §1
# [30] = molecular target: CaMyo5
# How it was run: as §1
# [31] = molecular target: CaNbp2
# How it was run: as §1
# [32] = molecular target: CaRvs167
# How it was run: as §1
# [33] = molecular target: CaRvs167-3
# How it was run: as §1
# [34] = molecular target: CaSho1
# How it was run: as §1
# [35] = molecular target: CaSla1-D1-D2
# How it was run: as §1
# [36] = molecular target: CaSla1-D3
# How it was run: as §1
# [37] = molecular target: ScAbp1
# How it was run: as §1
# [38] = molecular target: ScBbc1
# How it was run: as §1
# [39] = molecular target: ScBem1-D1
# How it was run: as §1
# [40] = molecular target: ScBzz1-D1
# How it was run: as §1
# [41] = molecular target: ScBzz1-D2
# How it was run: as §1
# [42] = molecular target: ScCyk3
# How it was run: as §1
# [43] = molecular target: ScFus1
# How it was run: as §1
# [44] = molecular target: ScHof1
# How it was run: as §1
# [45] = molecular target: ScHse1
# How it was run: as §1
# [46] = molecular target: ScLsb1
# How it was run: as §1
# [47] = molecular target: ScLsb2
# How it was run: as §1
# [48] = molecular target: ScLsb3
# How it was run: as §1
# [49] = molecular target: ScLsb4
# How it was run: as §1
# [50] = molecular target: ScMyo3
# How it was run: as §1
# [51] = molecular target: ScMyo5
# How it was run: as §1
# [52] = molecular target: ScNbp2
# How it was run: as §1
# [53] = molecular target: ScPex13
# How it was run: as §1
# [54] = molecular target: ScRvs167
# How it was run: as §1
# [55] = molecular target: ScSho1
# How it was run: as §1
# [56] = molecular target: ScSla1-D1-D2
# How it was run: as §1
# [57] = molecular target: ScSla1-D3
# How it was run: as §1
# [58] = molecular target: SpAbp1-D1
# How it was run: as §1
# [59] = molecular target: SpBbc1
# How it was run: as §1
# [60] = molecular target: SpBzz1-D1
# How it was run: as §1
# [61] = molecular target: SpBzz1-D2
# How it was run: as §1
# [62] = molecular target: SpCyk3
# How it was run: as §1
# [63] = molecular target: SpHof1
# How it was run: as §1
# [64] = molecular target: SpHof1-2
# How it was run: as §1
# [65] = molecular target: SpHof1-3
# How it was run: as §1
# [66] = molecular target: SpHse1
# How it was run: as §1
# [67] = molecular target: SpLsb1
# How it was run: as §1
# [68] = molecular target: SpLsb4
# How it was run: as §1
# [69] = molecular target: SpMyo1
# How it was run: as §1
# [70] = molecular target: SpNbp2
# How it was run: as §1
# [71] = molecular target: SpPex13
# How it was run: as §1
# [72] = molecular target: SpRvs167
# How it was run: as §1
# [73] = molecular target: SpSla1-D1-D2
# How it was run: as §1
# [74] = molecular target: SpSla1-D3
# How it was run: as §1
binder,measurement,setting,value
TSIEIPKRSPLRFTS,SPOT peptide array binding signal intensity,[1],9
same,SPOT peptide array binding signal intensity,[2],41.5
same,SPOT peptide array binding signal intensity,[3],9
same,SPOT peptide array binding signal intensity,[4],27
same,SPOT peptide array binding signal intensity,[5],16
same,SPOT peptide array binding signal intensity,[6],1.5
same,SPOT peptide array binding signal intensity,[7],≤ 0
same,SPOT peptide array binding signal intensity,[8],6.5
same,SPOT peptide array binding signal intensity,[9],≤ 0
same,SPOT peptide array binding signal intensity,[10],≤ 0
same,SPOT peptide array binding signal intensity,[11],16.5
same,SPOT peptide array binding signal intensity,[12],2
same,SPOT peptide array binding signal intensity,[13],10.5
same,SPOT peptide array binding signal intensity,[14],2.33
same,SPOT peptide array binding signal intensity,[15],≤ 0
same,SPOT peptide array binding signal intensity,[16],≤ 0
same,SPOT peptide array binding signal intensity,[17],≤ 0
same,SPOT peptide array binding signal intensity,[18],272
same,SPOT peptide array binding signal intensity,[19],81
same,SPOT peptide array binding signal intensity,[20],484
same,SPOT peptide array binding signal intensity,[21],12
same,SPOT peptide array binding signal intensity,[22],41
same,SPOT peptide array binding signal intensity,[23],20
same,SPOT peptide array binding signal intensity,[24],58.5
same,SPOT peptide array binding signal intensity,[25],42
same,SPOT peptide array binding signal intensity,[26],≤ 0
same,SPOT peptide array binding signal intensity,[27],≤ 0
same,SPOT peptide array binding signal intensity,[28],≤ 0
same,SPOT peptide array binding signal intensity,[29],27
same,SPOT peptide array binding signal intensity,[30],3
same,SPOT peptide array binding signal intensity,[31],61
same,SPOT peptide array binding signal intensity,[32],2
same,SPOT peptide array binding signal intensity,[33],≤ 0
same,SPOT peptide array binding signal intensity,[34],6
same,SPOT peptide array binding signal intensity,[35],83
same,SPOT peptide array binding signal intensity,[36],≤ 0
same,SPOT peptide array binding signal intensity,[37],21
same,SPOT peptide array binding signal intensity,[38],5
same,SPOT peptide array binding signal intensity,[39],≤ 0
same,SPOT peptide array binding signal intensity,[40],4.5
same,SPOT peptide array binding signal intensity,[41],1
same,SPOT peptide array binding signal intensity,[42],3
same,SPOT peptide array binding signal intensity,[43],≤ 0
same,SPOT peptide array binding signal intensity,[44],0.5
same,SPOT peptide array binding signal intensity,[45],20.5
same,SPOT peptide array binding signal intensity,[46],≤ 0
same,SPOT peptide array binding signal intensity,[47],≤ 0
same,SPOT peptide array binding signal intensity,[48],252
same,SPOT peptide array binding signal intensity,[49],≤ 0
same,SPOT peptide array binding signal intensity,[50],11.5
same,SPOT peptide array binding signal intensity,[51],2
same,SPOT peptide array binding signal intensity,[52],2
same,SPOT peptide array binding signal intensity,[53],2
same,SPOT peptide array binding signal intensity,[54],101
same,SPOT peptide array binding signal intensity,[55],0.5
same,SPOT peptide array binding signal intensity,[56],≤ 0
same,SPOT peptide array binding signal intensity,[57],30.2
same,SPOT peptide array binding signal intensity,[58],206
same,SPOT peptide array binding signal intensity,[59],≤ 0
same,SPOT peptide array binding signal intensity,[60],162
same,SPOT peptide array binding signal intensity,[61],≤ 0
same,SPOT peptide array binding signal intensity,[62],2
same,SPOT peptide array binding signal intensity,[63],73
same,SPOT peptide array binding signal intensity,[64],8.75
same,SPOT peptide array binding signal intensity,[65],25.5
same,SPOT peptide array binding signal intensity,[66],76.8
same,SPOT peptide array binding signal intensity,[67],≤ 0
same,SPOT peptide array binding signal intensity,[68],376
same,SPOT peptide array binding signal intensity,[69],12.5
same,SPOT peptide array binding signal intensity,[70],≤ 0
same,SPOT peptide array binding signal intensity,[71],≤ 0
same,SPOT peptide array binding signal intensity,[72],94
same,SPOT peptide array binding signal intensity,[73],1
same,SPOT peptide array binding signal intensity,[74],≤ 0
